Test results published in PubChem BioAssay.
Values joined by “and” are separate entries in the source; they are usually repeats but may differ in a detail not shown here. Equal entries are not always repeated. Active and inactive are the calls of the source.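 Rule for the calls: active = inhibition at or above 50% relative to wild type and mutant plate controls; inactive = inhibition below 50%.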

Experiment: inhibitors of Chlamydomonas gravitaxis, primary screen, whole organism, Chlamydomonas reinhardtii, WT vs cilia-less mutant, absorbance, 96-well (AID 463189);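 note: 0% = wild type cc124 cells in DMSO and 100% = ciliumless bld1 mutant cells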
Settings: OD600 absorbance, 2 days, at 10 µM, stronger effect = higher value

inhibition, inactive:
COc1ccccc1N1CCN(CCN(C(=O)C2CCCCC2)c2ccccn2)CC1 9.85%, CNCC[C@@H](Oc1ccc(C(F)(F)F)cc1)c1ccccc1 34%, Oc1cc2c(cc1O)CN(C(=S)NCCc1ccc(Cl)cc1)CCC2 23.4%, COc1ccc2[nH]cc(CCNC(C)=O)c2c1 13.5%, O=C1NC(c2cccc([N+](=O)[O-])c2)=CCN1c1ccccc1O -0.979%, Cn1cc(C2=C(c3ccc(Cl)cc3Cl)C(=O)NC2=O)c2ccccc21 -0.155%, COc1ccccc1N1CCN(CCCNc2cc(=O)n(C)c(=O)n2C)CC1 9.94%, O=C(O)CC1CCCc2ccccc2C1O (stereo not given) 4.59%, COC(=O)[C@@H]1[C@H]2C[C@H]3c4[nH]c5ccccc5c4CCN3C[C@@H]2CC[C@@H]1O 8.68%, OC[C@H]1NC[C@@H](O)[C@@H]1O -9.59%, OC[C@H]1O[C@@H](n2cnc3c(N[C@H]4CC5CCC4C5)ncnc32)[C@H](O)[C@@H]1O (stereo not given in full) 2.84%, N=S(=O)(O)Cc1noc2ccccc12 4.33%, N[C@H]1CONC1=O 6.36%, CCCCCCCCCC[Si](C)(C)CCC(=O)NC(Cc1ccc(C)cc1)c1ccccc1 (stereo not given) 1.73%, NCCCNCCCCNCCCN -2.56%, CNCCC(Oc1ccccc1OC)c1ccccc1 (stereo not given) 13.4%, Cn1ccnc1 9.19%, Cn1c(=O)c2c(ncn2C)n(C)c1=O 1.74%, Cc1c(CC(C)(C)C(=O)O)n(Cc2ccc(Cl)cc2)c2ccc(F)cc12 1.93%, CCn1ccnc1CC1COc2ccccc2O1 (stereo not given) 5.81%, N=C(N)c1ccccc1 7.5%, COc1cc(/C=C(\C#N)C(=O)c2ccc(O)c(O)c2)cc(I)c1O 7.26%, CN(C)CCN(Cc1cccs1)c1ccccn1 2.59%, N[C@H](C(=O)O)[C@H]1C[C@@H]1C(=O)O 2.25%, Cc1ccc(O)c(N=Nc2ccccc2)n1 -1.99%, O=C1CC2(CCCC2)CC(=O)N1CCCCN1CCN(c2ncccn2)CC1 3.65%, Nc1ncnc2c1ncn2C1CCCC1 -2.12%, N[C@H](C(=O)O)[C@H](O)C(=O)O 0.558%, CC1C(=O)N(C)C(=O)c2nc[nH]c21 (stereo not given) 7.36%, N#C/C(=C\c1ccc(O)c(O)c1)C(=O)c1ccc(O)c(O)c1 2.24%, C[N+](C)(C)CCCCCC[N+](C)(C)C 5.27% and -2.94%, CC1CN(S(=O)(=O)c2cccc3cnccc23)CCN1 (stereo not given) 5.73%, O=C(O)c1cc(=O)c2ccccc2[nH]1 9.15%, CCCc1c(OCCCOc2ccc(OCC(=O)O)cc2)ccc(C(C)=O)c1O 0.316%, Nc1ncnc2c1ncn2[C@@H]1O[C@H](COP(=O)(O)OP(=O)(O)OP(=O)(O)OP(=O)(O)OC[C@@H]2O[C@H](n3cnc4c(N)ncnc43)C(O)[C@@H]2O)[C@H](O)C1O (stereo not given in full) 15%, CC(C(O)c1ccc(O)cc1)N1CCC(Cc2ccccc2)CC1 (stereo not given) 1.86%, CCN(CC)C(C)C(=O)N1c2ccccc2Sc2ccccc21 (stereo not given) 40.1%, CN=C(N)NCCC[C@H](N)C(=O)O 3.39%

inhibition, active:
Cc1cc(N)c2ccccc2[n+]1CCCCCCCCCCCCCC[n+]1c(C)cc(N)c2ccccc21 154%, O=C1C(SCCO)=C(SCCO)C(=O)c2ccccc21 152%
